Measurements published in the supplement of paper PMC13380429.
Values without a mark were called inactive.

System: Vero E6 infected with SARS-CoV-2
Test: inhibition of SARS-CoV-2 cytopathic effect; higher = more antiviral protection, active = above 15
Conditions: 48 h

| SMILES | inhibition of SARS-CoV-2 cytopathic effect (1 nM) [%] | inhibition of SARS-CoV-2 cytopathic effect (8.33 nM) [%] | inhibition of SARS-CoV-2 cytopathic effect (100 nM) [%] | inhibition of SARS-CoV-2 cytopathic effect (833.33 nM) [%] | inhibition of SARS-CoV-2 cytopathic effect (10000 nM) |
| --- | --- | --- | --- | --- | --- |
| N=C(N)NC(=O)Cc1c(Cl)cccc1Cl [guanfacine] | 3.14 | 4.91 | -3.11 | 1.89 | -0.42% |
| O=C1O[C@H]([C@@H](O)CO)C([O-])=C1O.[Na+] [sodium-ascorbate] | -1.43 | 0.79 | 0.39 | 1.19 | 2.74% |
| O=C(O)C[C@H](O)C(=O)O [malic-acid] | -0.21 | -2.53 | -1.2 | 3.51 | 1.76% |
| Nc1ccc(C(=O)Nc2cccc(-c3nc(N4CCOCC4)c4oc5ncccc5c4n3)c2)cn1 | -0.93 | -2.3 | -2.43 | 0 | 20.4% (active) |
| Nc1n[n+]([O-])c2ccccc2[n+]1[O-] [tirapazamine] | -0.88 | 0.77 | 2.11 | 0.37 | 2.74% |
| O=c1cc(-c2cccc3c2Sc2ccccc2S3)oc(N2CCOCC2)c1 | 2.07 | -2.3 | -0.67 | 3.55 | -1.33% |
| CC(CN(C)C)CN1c2ccccc2CCc2ccccc21 (stereo not given) [trimipramine] | -3.96 | -0.87 | -0.5 | -2.02 | -3.88% |
| CCOC(=O)Nc1nc2ccccc2[nH]1 [lobendazole] | -9.74 | -7.4 | -4.73 | -6.72 | -11.2% |
| Cc1sc2c(c1C)C(c1ccc(Cl)cc1)=N[C@@H](CC(=O)Nc1ccc(O)cc1)c1nnc(C)n1-2 | 1.01 | 0.43 | -1.47 | -3.68 | -9.86% |
| CC1(C)S[C@@H]2[C@H](NC(=O)COc3ccccc3)C(=O)N2[C@H]1C(=O)O [penicillin-v-potassium] | -0.76 | 1.87 | -1.93 | 1.76 | 0.08% |
| NC(=O)c1cccc(N)c1 [3-amino-benzamide] | -2.7 | -0.97 | -0.7 | -1.13 | 0.61% |
| C[C@H](CCC(=O)NCCS(=O)(=O)O)[C@H]1CC[C@H]2[C@@H]3[C@H](O)C[C@@H]4C[C@H](O)CC[C@]4(C)[C@H]3C[C@H](O)[C@]12C [taurocholate] | -8.93 | -4.1 | -6.72 | -7.82 | -8.38% |
| COc1ccc(OC)c(C(O)C(C)N)c1 (stereo not given) [methoxamine] | 0.07 | -0.09 | 1.61 | 3.81 | 0.66% |
| COc1ccc(CNC(=O)/C=C/c2ccc3[nH]cc(CCN(C)C)c3c2)cc1 | 2.58 | 0.05 | 1.04 | 1.72 | 2.86% |
| Clc1ccc(C2(c3ccc(-c4cn[nH]c4)cc3)CCNCC2)cc1 | 1.57 | -1.08 | 1.96 | -6.2 | -7.71% |
| CNc1nc(NCc2ccc(NS(C)(=O)=O)cc2Cl)cc(-c2ccccn2)n1 | -1.79 | -3 | 0.48 | -2.53 | 2.16% |
| CN(C)CCCOc1nn(Cc2ccccc2)c2ccccc12 [benzydamine] | 1.21 | 2.44 | 2.33 | 0.09 | -0.14% |
| CC1(C)CCC(C)(C)c2cc(NC(=O)c3ccc(C(=O)O)cc3)ccc21 [tamibarotene] | 4.56 | 1.67 | 1.5 | 0.87 | 0.68% |
| Cc1nc(NC(=O)N2CCC[C@H]2C(N)=O)sc1-c1ccnc(C(C)(C)C(F)(F)F)c1 [alpelisib] | 2.4 | 0.48 | 0.01 | -1.87 | 0.02% |
| COc1ccc2cc(C(C)C(=O)Oc3ccc(C(N)=S)cc3)ccc2c1 (stereo not given) | -0.75 | 0.03 | -0.37 | 0.55 | 4.55% |
| COc1cc(-c2ncn(/C=C\C(=O)OC(C)C)n2)cc(C(F)(F)F)c1 | -1.83 | -2.94 | -8.02 | -12.1 | -11.7% |

| SMILES | inhibition of SARS-CoV-2 cytopathic effect (1 nM) [%] | inhibition of SARS-CoV-2 cytopathic effect (8.33 nM) [%] | inhibition of SARS-CoV-2 cytopathic effect (100 nM) [%] | inhibition of SARS-CoV-2 cytopathic effect (833.33 nM) [%] | inhibition of SARS-CoV-2 cytopathic effect (10000 nM) |
| --- | --- | --- | --- | --- | --- |
| CCOC(=O)c1ncn2c1CN(C)C(=O)c1cc(F)ccc1-2 [flumazenil] | -5.56 | -4.56 | -4.89 | -4.65 | -1.96% |
| Cc1nn(C)c2c1C(c1cccc(Cl)c1)=NCCN2 [zometapine] | -1.8 | -1.16 | 1.14 | -0.92 | -4.7% |
| O=C1CCC(N2C(=O)c3ccccc3C2=O)C(=O)N1 (stereo not given) [thalidomide] | 5.17 | -1.38 | -2.47 | -1.68 | -4.45% |
| O=C(/C=C/c1cccc(S(=O)(=O)Nc2ccccc2)c1)NO [belinostat] | -1.11 | 0.41 | -1.26 | -13.7 | -27.1% |
| O=C(O)CCNc1cc(N2CCc3ccccc3CC2)nc(-c2ccccn2)n1 | -2.6 | 1.21 | 0.26 | -1.21 | 0.82% |
| COc1ccccc1C1(O)CCN(CCCn2c3ccccc3c3ccccc32)CC1 | 0.73 | 1.45 | 2.5 | 1.69 | 42.4% (active) |
| COc1ccccc1N1CCN(CCN2C(=O)CC3(CCCC3)CC2=O)CC1 | 0.12 | 1.57 | 2.97 | 1.51 | 0.47% |
| Cc1cc(CC(=O)O)n(C)c1C(=O)c1ccc(Cl)cc1 [zomepirac] | -4.55 | -6.14 | -5.66 | -0.27 | -0.22% |
| Nn1cnc2cc3ccccc3cc2c1=O [centazolone] | -0.59 | 0.85 | 0.4 | -1.41 | 0.93% |
| Cc1[nH]c2ccc(Cl)cc2c1C1=CCNCC1 | 0.44 | 2.01 | -0.51 | 1.48 | 10.1% |
| CCOC(=O)[C@H](CCc1ccccc1)N[C@@H](C)C(=O)N1[C@H](C(=O)O)C[C@@H]2CCC[C@@H]21 [ramipril] | -0.55 | -0.01 | -0.53 | 5.34 | -2.38% |
| Nc1ccc(S(=O)(=O)Nc2nccs2)cc1 [sulfathiazole] | 1.78 | 2.25 | 0.28 | 1.1 | -0.08% |
| O=C(O)c1cccnc1C(=O)O [quinolinic-acid] | 1.12 | -1.19 | 0.73 | -1.65 | -4.35% |
| OC(CCCN1CCN(c2ncc(F)cn2)CC1)c1ccc(F)cc1 (stereo not given) | -3.3 | -0.94 | 3.34 | 4.34 | 0.33% |
| CC(C)N(CC[C@H](c1ccccc1)c1cc(CO)ccc1O)C(C)C [5-hydroxymethyl-tolterodine] | -1.98 | -1.4 | -1.82 | 2.8 | -3.28% |
| CN(CCCN1c2ccccc2CCc2ccccc21)CC(=O)c1ccc(Cl)cc1 [lofepramine] | 2.35 | -0.58 | 1.56 | 2.86 | 0.69% |
| Cc1cc(C)cc(C(=O)O[C@H]2C[C@H]3CC[C@@H](C2)N3C)c1 [tropanyl-3,5-dimethylbenzoate] | -1.37 | 1.19 | 2.71 | -1.34 | 1% |
| O=C(Nc1cccc(Nc2ncc(Br)c(NCCc3cnc[nH]3)n2)c1)N1CCCC1 | -2.91 | -2.57 | -1 | -2.29 | -4.48% |
| CC(COc1ccccc1Cc1ccccc1)N1CCCCC1 (stereo not given) [benproperine] | -1.82 | 0.63 | -0.71 | -3.69 | -3.54% |
| CCCN1CCCC(c2cccc(O)c2)C1 (stereo in doubt) [preclamol] | -0.2 | -0.3 | 0.42 | 1.02 | -1.58% |
| CCc1nc(C)ccc1O [emoxipin] | 1.2 | 3.95 | 1.53 | 0.68 | 1.33% |
